From PubChem
SW480 rereplic – DNA re-replication induction in SW480 cells | SW480 DNA re-replication, Hoechst DNA content imaging, 48 h | Potency, µM (series often up to 46.1 µM), usual class: activators | hit rate 1.8% among 340,000 | AID 624297; further: nearly all actives have a fitted effect of over 55% in size
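DNA re-replication was detected as more nuclei of elevated Hoechst intensity after 48 hr exposure to compound (23 nL pinned per well of 250 cells).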
IL-1B inflam inh – inhibitors of inflammasome signaling (IL-1 beta secretion). activity change, % at 57.5 µM. hit rate 4.7% among 360,000. AID 743279. THP-1 LPS/ATP IL-1B secretion, AlphaLISA, 16 h; stronger effect = lower value; in the data active means activity change below about -50%; inconclusive means mostly about -30% to -49%
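THP-1 cells pretreated 1 hr with compounds (up to 57.5 uM final), then stimulated with LPS (250 ng/mL final) plus ATP (1.25 mM final); secreted IL-1B measured by AlphaLISA after 16 hr, decreased signal indicating inhibition.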
Vif-A3F inh – Vif-A3F binding inhibition. HeLa A3F-eYFP + Vif (tagged APOBEC3F with the HIV-1 protein that degrades it), YFP fluorescence increase. Potency, µM (doses to about 46.1 µM). hit rate 0.2% among 390,000. AID 602313; further: nearly all actives have a fitted effect of over 65% in size
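HeLa cells stably expressing A3F-eYFP plus Vif, plated and incubated overnight at 37 deg C, then exposed to compounds overnight at 37 deg C. Blocked degradation read as raised yellow fluorescence (Ex 488/Em 500-530).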
Vif-A3G inh – blocks the Vif interaction with human APOBEC3G; HeLa A3G-eYFP + Vif (tagged APOBEC3G with the HIV-1 protein that degrades it), YFP fluorescence, overnight; Potency, µM (titrated, usually from 46.1 µM), hits mostly inhibitors; hit rate 0.076% among 410,000; AID 602310; further: nearly all actives have a fitted effect of over 60% in size
Target sequence (Q9HC16 whole entry, looked up): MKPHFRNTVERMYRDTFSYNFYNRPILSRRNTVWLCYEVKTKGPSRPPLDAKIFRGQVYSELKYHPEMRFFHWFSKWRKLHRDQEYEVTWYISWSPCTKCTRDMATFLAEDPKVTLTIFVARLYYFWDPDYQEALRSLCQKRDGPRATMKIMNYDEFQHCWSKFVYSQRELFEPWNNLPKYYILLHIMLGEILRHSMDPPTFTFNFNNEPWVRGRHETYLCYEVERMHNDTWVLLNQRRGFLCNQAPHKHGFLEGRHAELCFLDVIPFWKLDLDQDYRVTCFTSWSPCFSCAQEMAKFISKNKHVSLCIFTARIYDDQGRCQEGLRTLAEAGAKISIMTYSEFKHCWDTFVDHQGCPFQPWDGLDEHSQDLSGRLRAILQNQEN
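HeLa cells stably expressing Vif and C-terminally eYFP-tagged A3G, seeded overnight at 37 deg C, then exposed to compound by pintool overnight at 37 deg C. Rise in yellow fluorescence (Ex 488/Em 500-530, Acumen) marks blocked Vif-driven A3G degradation.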
MCF10A rerep – inducers of DNA re-replication in MCF 10A breast cells. MCF 10A DNA re-replication, Hoechst nuclear intensity, 48 h. Potency, µM (titrated, usually from 46.1 µM), actives largely listed as activators. hit rate 2.9% among 350,000; further: nearly all actives have a fitted effect of over 50% in size
Giardia killer – Giardia lamblia killing. Giardia lamblia trophozoite viability. activity change, % at 7.66 µM, hits read low. hit rate 0.15% among 340,000; in the data active means activity change below about -80%; inconclusive means between about -30% and that limit;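 further: parasites exposed to compound for two days anaerobically before the ATP read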
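Trophozoites 100 cells/well + cpd; 48 hrs, 37 deg C, anaerobic. ATPLite 1-Step added, 15-30 min RT, luminescence read (ATP-based viability).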
Of the large screens only hits and unclear results are named; the others gave an inactive call; ! = a repeat was not active. Sampled rows, rich in hits. Any-hit rate of the full collection: about 6.9%. Unless noted, the call rests on the fitted dose curve; in most records, active means well fitted curve in the direction sought with a large enough effect; inconclusive means small, poorly fitted or top-dose-only effect, or another doubt; inactive means no such curve, though single readings can be large; an effect the other way counts as inactive or inconclusive.

Cc1cc(OCc2cc(C(=O)N(C)CCc3cnn(C)c3)no2)cc(C)c1Cl	IL-1B inflam inh -59
COc1ccc(N2CCN(S(=O)(=O)c3ccc4c(c3)CC(C)N4C(C)=O)CC2)cc1 (configuration not stated)	none (no result: SW480 rereplic, IL-1B inflam inh, MCF10A rerep, Giardia killer)
Cc1cccc(C2(c3cccc(C)c3)CC2C(=O)Nc2ccc([N+](=O)[O-])cc2O)c1 (configuration not stated)	SW480 rereplic inconclusive, IL-1B inflam inh -98, MCF10A rerep inconclusive
Cc1ccc(-c2ccc(/C=N/NC(=S)Nc3ccccc3)o2)cc1[N+](=O)[O-]	none
O=C(CC1CCCCC1)N1CCCC(c2nc(-c3ccc(S(=O)(=O)N4CCCC4)cc3)no2)C1 (configuration not stated)	IL-1B inflam inh -77, MCF10A rerep inconclusive
CCOC(=O)C1=C(CN2CCN(c3cc(C)ccc3C)CC2)NC(=O)NC1c1ccc(Cl)cc1 (configuration not stated)	none (no result: SW480 rereplic, IL-1B inflam inh, MCF10A rerep, Giardia killer)
CCOc1ccc2oc(C(=O)O)c(C)c2c1	none
CS/C(=N\S(=O)(=O)c1cccs1)NC(=O)CSc1nc2ccccc2s1	MCF10A rerep 12µM!
COc1ccc(C2N(c3ccc(Cl)cc3)N=C(C(C)=O)N(C)N2C(C)=O)cc1 (configuration not stated)	IL-1B inflam inh -58.1
COC(=O)c1sccc1S(=O)(=O)N(CC(=O)NCc1ccc(C)cc1)c1ccccc1	none (no result: SW480 rereplic, IL-1B inflam inh, MCF10A rerep, Giardia killer)
Cc1cc2nc(-c3ccc(OCc4ccccc4C)cc3)cc(C(F)(F)F)n2n1	none (no result: SW480 rereplic, IL-1B inflam inh, MCF10A rerep, Giardia killer)
CC1=C(C)/C(=N\OS(=O)(=O)c2ccc(C)cc2)C=CC1=O	SW480 rereplic 5.2µM, IL-1B inflam inh -103, MCF10A rerep inconclusive
COc1cc(/C=C/C(=O)O)ccc1OS(=O)(=O)c1c(C)c(C)cc(C)c1C	none
Cc1nc(N2CCOCC2)c2c(C(=O)NCCc3ccccc3)c(C)oc2n1	none (no result: SW480 rereplic, IL-1B inflam inh, MCF10A rerep, Giardia killer)
S=c1nc(-c2ccccc2)[nH]c2ccccc12	none
Cc1[nH]c2ccc(C(=O)N3CCN(c4ccccc4F)CC3)cc2c1C	none (no result: SW480 rereplic, IL-1B inflam inh, MCF10A rerep, Giardia killer)
O=C(CCCN1C(=O)/C(=C/c2cccc(Br)c2)SC1=S)Nc1cccnc1	SW480 rereplic 18µM, IL-1B inflam inh -90, MCF10A rerep 18µM
Nc1ccc2c(c1)C(=O)c1cc(Cl)c(Cl)cc1-2	none
Cc1cc(OCc2cc(C(=O)N(C)C3CCOC3)no2)cc(C)c1Cl (configuration not stated)	Vif-A3G inh inconclusive, MCF10A rerep 2.3µM
CCCCCNCC(=O)Nc1cccc(C(=O)Nc2cccc(C(F)(F)F)c2)c1	IL-1B inflam inh -101, MCF10A rerep inconclusive
CC1=C/C(=N\OS(=O)(=O)c2ccccc2)C(C)=CC1=O	SW480 rereplic 4.1µM, IL-1B inflam inh -98, MCF10A rerep 4µM
COc1ccc(CNC(=O)Cc2csc3nc(-c4ccc(C)cc4)cn23)cc1	none (no result: SW480 rereplic, IL-1B inflam inh, MCF10A rerep, Giardia killer)
Cc1cc(=O)[nH]c(N/N=C/c2c[nH]c3ccccc23)n1	none
COC(=O)c1cc2oc(C)cc2n1CC(=O)Nc1ccc(C(C)C)cc1	none (no result: SW480 rereplic, IL-1B inflam inh, MCF10A rerep, Giardia killer)
Cc1ccccc1-c1nc(C(=O)NCC2CCCO2)cc2c1[nH]c1ccccc12 (configuration not stated)	SW480 rereplic inconclusive, IL-1B inflam inh -51, MCF10A rerep inconclusive
CCCCc1oc2ccccc2c1C(=O)c1cc(I)c(N(CC)CCOCC)c(I)c1	none (no result: SW480 rereplic, IL-1B inflam inh, Vif-A3F inh, MCF10A rerep)
COc1ccc(-c2c3c(=O)n(C)c(=O)n(C)c3cn2Cc2ccccn2)cc1	SW480 rereplic inconclusive, MCF10A rerep 18.4µM
Cc1[nH]c(=O)[nH]c(=O)c1/C=N/NC(=O)CCNC(=O)OC(C)(C)C	IL-1B inflam inh -60
Cc1nn(CCCC(=O)NCCc2ccccc2)c(C)c1[N+](=O)[O-]	none
CNC(=O)c1[nH]nc2c1CCc1cc(OC)ccc1-2	SW480 rereplic inconclusive, IL-1B inflam inh inconclusive
C/C(=N\NC(=O)c1c([N+](=O)[O-])c(C)nn1C)c1ccc(NC(=O)C2CCCC2)cc1	SW480 rereplic 5.8µM, MCF10A rerep 0.41µM
Fc1ccc(CNCc2ccccc2C(F)(F)F)cc1	SW480 rereplic 18.4µM
COc1ccccc1C1CN=NC12CCCc1ccccc1C2=O (configuration not stated)	none
CCOc1ccc(CCN2C(=O)C(=O)N([C@@H](Cc3ccc(O)cc3)CN3CCC[C@H]3CN3C(=O)C(=O)NC[C@@H]3Cc3ccc(O)cc3)C[C@@H]2Cc2ccccc2)cc1	none (no result: SW480 rereplic, Vif-A3F inh, Vif-A3G inh, MCF10A rerep, Giardia killer)
Cc1ccc2c3c1C(=O)C(=O)N3C(C)(C)CC2C (configuration not stated)	SW480 rereplic inconclusive, MCF10A rerep 26µM
CCN(Cc1cccc(S(=O)(=O)O)c1)c1ccc(C(=C2C=CC(=[N+](CC)Cc3cccc(S(=O)(=O)O)c3)C=C2)c2ccc(O)cc2S(=O)(=O)O)cc1	none (no result: SW480 rereplic, IL-1B inflam inh, Vif-A3F inh, MCF10A rerep, Giardia killer)
Cc1ccc(CNC(=O)C2CCC(CNS(=O)(=O)c3ccc(C)cc3)CC2)cc1 (configuration not stated)	none (no result: SW480 rereplic, IL-1B inflam inh, MCF10A rerep, Giardia killer)
Cc1cc(=O)[nH]c(N/N=C/c2c(C)nn(-c3ccccc3)c2Cl)n1	MCF10A rerep inconclusive
CCCOC(=O)c1ccc(Oc2c(-c3ccc(OCC)cc3O)n[nH]c2C)cc1	IL-1B inflam inh -102
CCOC(=O)C(C)(C)N(Cc1ccc(C)cc1)S(=O)(=O)c1ccc(Cl)c([N+](=O)[O-])c1	SW480 rereplic inconclusive, IL-1B inflam inh -104, MCF10A rerep 12µM
C/C=C/c1ccc(OCCCCN2CC(C)CC(C)C2)c(OC)c1 (configuration not stated)	SW480 rereplic inconclusive, IL-1B inflam inh -70, MCF10A rerep inconclusive
O=c1c2ccccc2n(Cc2cccc(F)c2)c(=O)n1Cc1ccccc1Cl	none (no result: SW480 rereplic, IL-1B inflam inh, MCF10A rerep, Giardia killer)
NC(N)=NN=Cc1ccnc2ccccc12	IL-1B inflam inh -104 (no result: SW480 rereplic, Vif-A3F inh, MCF10A rerep, Giardia killer)
OCC1(Cc2ccccc2)CCN(Cc2cnc(-c3ccc(Cl)cc3)nc2)CC1	IL-1B inflam inh -94, MCF10A rerep inconclusive
OC(CNCCc1ccc(C(F)(F)F)cc1)COc1ccc2ccccc2c1 (configuration not stated)	SW480 rereplic inconclusive, IL-1B inflam inh -101, MCF10A rerep 5.8µM
CCOC(=O)CNS(=O)(=O)c1cc(-c2nn(C)c(=O)c3ccccc23)ccc1C	IL-1B inflam inh -92
Cc1nc2c(OCc3cc(Cl)cc(Cl)c3)cccn2c1N(C)C(=O)CCC1CCCC1	IL-1B inflam inh -66.9 (no result: SW480 rereplic, Vif-A3F inh, MCF10A rerep, Giardia killer)
NC1=Nc2cccc3cccc1c23	IL-1B inflam inh -65
CN(C)c1ncnc2sc(-c3ccccc3)cc12	IL-1B inflam inh -55
CCCC[C@H]1C2=C3[C@@H](CC(C(=O)OC)=C[C@@H](C(=O)OC)[C@H]3C(C)(C)C2=O)n2c(=O)n(C)c(=O)n21	none (no result: SW480 rereplic, IL-1B inflam inh, Vif-A3F inh, MCF10A rerep)
COc1ccc(N(C(=O)c2snc(C(N)=O)c2N)C(C(=O)NC2CCCCC2)c2ccc(C)o2)c(OC)c1 (configuration not stated)	MCF10A rerep inconclusive
COc1cc(NC(=O)C2=C(N3CCOCC3)/C(=C\c3ccc(N(C)C)cc3)CCC2)cc(OC)c1OC	SW480 rereplic 10µM, Vif-A3G inh inconclusive, MCF10A rerep 18µM
Nc1nc(CCl)nc(Nc2ccccc2)n1	SW480 rereplic 6.51µM, IL-1B inflam inh -94.8, MCF10A rerep inconclusive
